Reference: PubChem BioAssay (Tox21)
Results filed as inconclusive are left out. Entries that show only a call come without a potency. Calls of active or inactive are those of the source. Calls follow the shape of the dose curve; as a rule, active = well fitted activation curve with a large enough effect in the repeat runs; inconclusive = weak or mixed curves; inactive = flat fitted curve, though single readings scatter.
Potency is read from the fitted curve at half-maximal effect.

Assay: Caspase-3/7 induction in HepG2 cells by small molecules, qHTS assay (AID 1346978); also: nearly all actives have a fitted effect of over 15% in size
Conditions: HepG2 caspase-3/7 activation, Caspase-Glo luminescence, 17 h; series mostly up to 92.4 µM
Excerpt: National Center for Advancing Translational Sciences [NCATS] NIH Chemical Genomics Center [NCGC] U.S. Environmental Protection Agency [EPA] National Institutes of Environmental Health Sciences [NIEHS] National Toxicology Program [NTP] Assay overview: Apoptosis is a process of programmed cell death and plays a central role in the development of multicellular organisms. It is a highly regulated process and induces cell death by activating caspases, which are the members of cysteine aspartic acid-specific protease (caspase) family. Caspases involved in apoptosis are classified by their mechanism of action as initiator caspases (caspase-2, -8, -9 and -10) and executioner caspases (caspase-3, -6, and -7). Inhibition of apoptosis results in number of cancers, autoimmune diseases, inflammatory diseases and viral infection. To identify small molecule compounds that induce apoptosis, a homogeneous, luminescent Caspase-Glo 3/7 assay was used. Wild type HepG2 cells were used to screen Tox21 libraries for identifying caspase-3/7 activity inducers.
Assay Protocol Summary: HepG2 cells were dispensed at 2,000 per well in 5uL of culture medium into white solid bottom 1536-well plates (Corning Life Sciences, Corning, NY) using a Multidrop Combi (Thermo Scientific, Waltham, MA) dispenser. The assay plates were incubated at 37 C and 5% CO2 for 5hr, and then 23nL of compounds dissolved in DMSO and positive control were transferred using a Pintool station (Wako, San Diego, CA). The assay plates were incubated at 37C and 5% CO2 for 17hr. For caspase-3/7 activity read, 4uL of Caspase-Glo 3/7 reagent (Promega Corporation, Madison, WI) was added to each well of the assay plates using Flying Reagent Dispenser (FRD, Aurora Discovery, San Diego, CA) and incubated the assay plates at room temperature for 30min. The luminescence signal was quantified using a ViewLux plate reader (Perkin Elmer, Shelton, CT).
In the case of `CC[C@]1(O)C[C@H]2CN(CCc3c([nH]c4ccccc34)[C@@](C(=O)OC)(c3cc4c(cc3OC)N(C=O)[C@H]3[C@@](O)(C(=O)OC)[C@H](OC(C)=O)[C@]5(CC)C=CCN6CC[C@]43[C@@H]65)C2)C1`, the Potency was “inactive”.
For `CN1C(=O)N(c2ccccc2Br)Cc2cnc(Nc3ccc4c(c3)OCC(CO)O4)nc21` (stereo not given), the Potency was 6.11 µM (active).
For `O=C(Nc1cccc2c(=O)cc(-c3nn[nH]n3)oc12)c1ccc(OCCCCc2ccccc2)cc1`, the Potency was “inactive”.
In the case of `CC/C=C1/OC(=O)c2ccccc21`, the Potency was “inactive”.
In the case of `O=c1c(O)c(-c2ccc(O)cc2)oc2cc(O)cc(O)c12`, the Potency was “inactive”.
With `O=C(/C=C/c1ccccc1)OCCc1ccccc1` the Potency was “inactive”.
For `CC(=O)[C@H]1[C@H](C#N)C[C@H]2[C@@H]3CC=C4C[C@@H](O)CC[C@]4(C)[C@H]3CC[C@@]21C`, the Potency was “inactive”.
For `Oc1cccc(O)c1O`, the Potency was “inactive”.
In the case of `Cc1cccc(N(C)C(=S)Oc2ccc3c(c2)CCC3)c1`, the Potency was “inactive”.
For `O=C(CCCN1CC=C(n2c(=O)[nH]c3ccccc32)CC1)c1ccc(F)cc1`, the Potency was “inactive”.
In the case of `COC(=O)C1=C(C)NC(C)=C(C(=O)O[C@@H]2CCCN(Cc3ccccc3)C2)[C@@H]1c1cccc([N+](=O)[O-])c1`, the Potency was “inactive”.
With `CCC(=O)C1CC(C(C)C)CC=C1C` (stereo not given) the Potency was “inactive”.
For `O=C(OC(=O)c1ccccc1)c1ccccc1`, the Potency was “inactive”.
For `C=CCc1ccccc1OCC(O)CNC(C)C` (stereo not given), the Potency was “inactive”.
For `CCCCCCCC/C=C\CCCCCCCCCCCC(=O)O`, the Potency was “inactive”.
With `C=C/C(C)=C/C/C=C(\C)CCC=C(C)C` the Potency was “inactive”.
In the case of `C=CC(=O)OCC1CC2CC1C1CCC(COC(=O)C=C)C21` (stereo not given), the Potency was “inactive”.
In the case of `O=C1Cc2cc(Cl)ccc2N1`, the Potency was “inactive”.
In the case of `O=C=Nc1ccc(Cl)c(Cl)c1`, the Potency was “inactive”.
For `O=C1c2ccccc2C(=O)C1c1nc2ccccc2c(Br)c1O`, the Potency was “inactive”.
With `COc1ccccc1N1CCN(CC(O)COc2cccc3ccccc23)CC1` (stereo not given) the Potency was “inactive”.
In the case of `CCOc1ccccc1O[C@H](c1ccccc1)[C@H]1CNCCO1`, the Potency was “inactive”.
In the case of `O=C(O)CCc1nc(-c2ccccc2)c(-c2ccccc2)o1`, the Potency was “inactive”.
In the case of `CN(C)CCN1C(=O)c2ccccc2N(C)c2ccccc21`, the Potency was “inactive”.
In the case of `Cc1ccc(Cl)c(Nc2ccccc2C(=O)O)c1Cl`, the Potency was “inactive”.
For `CC1CC(C)C(=O)C1=O` (stereo not given), the Potency was “inactive”.
In the case of `COc1cc(Nc2c(C#N)cnc3cc(OCCCN4CCN(C)CC4)c(OC)cc23)c(Cl)cc1Cl`, the Potency was 11.9 µM (active).
With `CN(C)CCC=C1c2ccccc2C=Cc2ccccc21` the Potency was “inactive”.
In the case of `COC(=O)c1nc(Cl)c(Cl)nc1N`, the Potency was “inactive”.
With `CCCCCCCCCI` the Potency was “inactive”.
In the case of `CCOC(=O)C1=C(C)NC(C)=C(C(=O)OC)C1c1cccc(Cl)c1Cl` (stereo not given), the Potency was “inactive”.
With `Nc1ccc(N=Nc2ccccc2)c(N)c1` the Potency was “inactive”.
With `CCOC(=O)c1ccc(I)cc1` the Potency was “inactive”.
With `O=C1CCCCCCCCCCOCCCCO1` the Potency was “inactive”.
With `CC1=C(CC=O)C(C)(C)CCC1` the Potency was “inactive”.
In the case of `CCCCOc1ccc(OCCCN2CCOCC2)cc1`, the Potency was “inactive”.
For `COC(=O)CS`, the Potency was “inactive”.
For `C[C@H]1c2cccc(O)c2C(O)=C2C(=O)[C@]3(O)C(O)=C(C(N)=O)C(=O)[C@@H](N(C)C)[C@@H]3[C@@H](O)[C@@H]21`, the Potency was “inactive”.
In the case of `CCn1cc(C(=O)O)c(=O)c2cc(F)c(N3CCNCC3)cc21`, the Potency was “inactive”.
In the case of `CC(C)C=O`, the Potency was “inactive”.
